Compound activity (PubChem)
Mm-Cpn inhibitor – inhibitors of Methanococcus maripaludis chaperonin TRiC (MmCpn); Potency, µM (titrated, usually from 76.9 µM), inactives show top-dose activity, negative = inhibition, usual class: inhibitors; 0.031% of 330,000 active; purified Mm-Cpn ATPase, ADP Transcreener TR-FRET; active = well fitted inhibition curve with a large enough effect; inconclusive = small, poorly fitted or top-dose-only effect; also: potency is read from the fitted curve at half-maximal effect; % is scaled to controls: 0 for no effect and ±100 for the full control effect; nearly all actives have a fitted effect of over 80% in size
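Purified archaeal chaperonin (25 nM final) was preincubated with compound for 10 min at 37°C, then ATP (10 uM final) was added for 30 min at 37°C in Tris pH 7.4/KCl/MgCl2/DTT buffer. ADP was quantified by HTRF Transcreener TR-FRET.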
TSHR antagonist – human thyrotropin receptor antagonism. P16473. TSHR-expressing cells, TSH-stimulated cAMP HTRF, 2 h; hits give low values. activity change, negative = inhibition, % at 11.5 µM. 0.2% of 330,000 active. AID 504810;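 active = activity change below a set negative limit, meaning inhibition stronger than a set level, cut at about -70% in these data; inconclusive = activity change between two set negative limits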; also: % is scaled to controls: 0 for no effect and ±100 for the full control effect
Target sequence (P16473 whole entry, looked up): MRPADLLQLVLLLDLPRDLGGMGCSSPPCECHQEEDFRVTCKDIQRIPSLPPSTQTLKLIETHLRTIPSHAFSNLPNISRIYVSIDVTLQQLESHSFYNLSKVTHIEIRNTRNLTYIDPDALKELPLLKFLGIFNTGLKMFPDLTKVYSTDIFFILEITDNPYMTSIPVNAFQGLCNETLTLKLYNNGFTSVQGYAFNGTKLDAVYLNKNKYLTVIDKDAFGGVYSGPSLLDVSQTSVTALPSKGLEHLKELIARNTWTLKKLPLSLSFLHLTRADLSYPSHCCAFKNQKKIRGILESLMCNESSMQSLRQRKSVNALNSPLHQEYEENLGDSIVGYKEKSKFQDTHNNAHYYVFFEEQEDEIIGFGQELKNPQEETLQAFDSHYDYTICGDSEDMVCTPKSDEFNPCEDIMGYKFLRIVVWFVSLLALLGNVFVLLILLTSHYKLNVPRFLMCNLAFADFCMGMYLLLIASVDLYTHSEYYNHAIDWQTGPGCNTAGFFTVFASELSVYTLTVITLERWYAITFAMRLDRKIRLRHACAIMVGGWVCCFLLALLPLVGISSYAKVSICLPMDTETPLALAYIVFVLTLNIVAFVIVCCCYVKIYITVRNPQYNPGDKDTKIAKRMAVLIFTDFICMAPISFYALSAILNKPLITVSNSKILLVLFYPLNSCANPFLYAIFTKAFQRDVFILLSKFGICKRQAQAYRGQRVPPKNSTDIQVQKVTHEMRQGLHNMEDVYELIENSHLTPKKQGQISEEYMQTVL
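Inhibition of cAMP made by TSHR-expressing cells under TSH stimulation (4nM final, EC80; 2 h, 37 deg C) is quantified with a one-step lysis HTRF kit, anti-cAMP cryptate versus cAMP-d2.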
CCT chaperon mod – cytosolic chaperonin activity modulation; purified chaperonin ATPase assay, HTRF ADP detection, 30 min; activity change, % (no concentration beside the values), hits read low; 0.3% of 360,000 active; in the data active = activity change below about -30%; also: % is scaled to controls: 0 for no effect and ±100 for the full control effect
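TRiC at 40 or 20 nM final (batch-dependent) in 30 mM Tris pH 7.4, 100 mM KCl, 5 mM MgCl2, 1 mM DTT, with compound at single 76 uM and 10 uM ATP, 30 min at 37 deg C. ADP detected by HTRF Transcreener, 665/615 ratio.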
gsp ag – activates gsp, the McCune-Albright syndrome mutation. gsp mutant cells, cAMP HTRF, 30 min. Potency, µM (series often up to 76.9 µM), for the others: at the top dose activation (cAMP increase), most hits filed as activators. 0.13% of 340,000 active; active = well fitted activation curve with a large enough effect; inconclusive = small, poorly fitted or top-dose-only effect, or another doubt; inactive = no such curve, though single readings can be large or run the other way; cell line not stated here;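 also: phosphodiesterase inhibitor Ro 20-1724 added with compounds to block cAMP breakdown; potency is read from the fitted curve at half-maximal effect; nearly all actives have a fitted effect of over 60% in size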
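Cells stably selected in G418 were plated at 2000/well, grown 16-24 hr, then given compounds in DMSO with the PDE inhibitor […] (300 uM solution added) for 30 min at 37C; cAMP was read by HTRF.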
gsp antagonist – gsp mutant antagonism | gsp-mutant cells, cAMP HTRF, 30 min | Potency, µM (top dose mostly 76.9 µM), inactives show at the highest dose activity change, negative = inhibition, usual class: inhibitors | 0.4% of 340,000 active | AID 624288; calls by dose curve; cell line not stated here;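 also: intracellular cAMP measured with PDE inhibitor Ro 20-1724 present during compound exposure; potency is read from the fitted curve at half-maximal effect; % is scaled to controls: 0 for no effect and ±100 for the full control effect; nearly all actives have a fitted effect of over 65% in size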
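Measurement of cellular cAMP by homogeneous time-resolved fluorescence following a 30 min compound exposure at 37C. The PDE inhibitor […] was present throughout; the assay buffer was DPBS with 0.05% BSA and 0.005% Tween 20.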
uPA surface inh – cell surface uPA generation inhibition. cell surface uPA generation assay, qHTS. Potency, µM (titrated, usually from 38.3 µM), for inactives: top-dose activity change, negative = inhibition, usual class: inhibitors. 0.31% of 330,000 active. AID 540303; active = well fitted inhibition curve with a large enough effect; inconclusive = small, poorly fitted or top-dose-only effect; inactive = no such curve, though single readings can be large or run the other way; tested in mouse RAW 264.7 cells; also: potency is read from the fitted curve at half-maximal effect; % is scaled to controls: 0 for no effect and ±100 for the full control effect; nearly all actives have a fitted effect of over 55% in size
Numbers without * were called inactive; ? = inconclusive; · = not tested or not shown; [ ] = remark or other dose. Sampled rows, rich in hits. Any-hit rate of the full collection: about 1.2%.

SMILES | Mm-Cpn inhibitor | TSHR antagonist | CCT chaperon mod | gsp ag | gsp antagonist | uPA surface inh
Cc1ccc2nc(-c3sc4nc(C)ccc4c3N)[nH]c2c1 | -8% | -2 | 1 | ? | 3% | -13%
CN(C(=O)CSc1ncnc2ccccc12)C1CCS(=O)(=O)C1 (centres undefined) | -4% | 19 | 0 | 13µM* | 8% | -7%
Cc1ccc(C(=O)NCCOC23CC4CC(CC(C4)C2)C3)cc1 | 1% | -3 | -1 | -19% | -3% | -3%
CCOc1ccnc2c1c(=O)n(Cc1cc(OC)cc(OC)c1)c(=O)n2C | -2% | -140* | -1 | -14% | 8% | 5%
NC(=O)CSc1nnc(-c2cc3ccccc3o2)n1Cc1ccccc1 | 7% | -2 | -62* | ? | -3% | 4%
FC(F)(F)c1ccccc1NC(=S)N1CCN(c2ccccn2)CC1 | -1% | 10 | 0 | -63% | -2% | ?
CCC1=Nc2cc(C(=O)NCc3ccco3)ccc2Sc2ccccc21 | -3% | 16 | -1 | 19% | 4% | 3.2µM*
CC1Sc2n(c3ccccc3[n+]2C)N=C1c1ccccc1 (centres undefined) | 2% | -5 | -34* | 13% | 12% | -16%
CCCC(=O)Nc1cccc(Oc2ccc3c(c2)C(=O)NC3=O)c1 | -4% | 0 | 1 | 16% | 0% | 1%
COc1ccc(-n2ncc3c(N4CCCCC4)ncnc32)cc1 | -2% | 2 | -3 | 4% | -20% | 1.3µM*
CC1CCC(NC(=O)COc2ccc(C(=O)c3ccccc3)cc2)CC1 (centres undefined) | 3% | -8 | -45* | -18%[15.4 µM] | 9% | -16%
OCCC1CN(Cc2cc(F)ccc2-n2cccn2)CCN1C1CCCC1 (centres undefined) | 0% | 2 | -30* | ? | 2% | -9%
COc1cccc(CNc2nc3cc(-c4ccc(OC)cc4C)sc3c(=O)n2C)c1 | · | · | -1 | · | · | ·
CSc1nc(N)nc(SCC(=O)C23CC4CC(CC(C4)C2)C3)c1C#N | -4% | -36 | 1 | 30% | ? | ·
CC(C)(C)c1cc(NC(=O)c2ccc(OC3CCCC3)cc2)no1 | 0% | -21 | 0 | 7% | -16% | -5%
Cc1ccccc1Oc1cc(-n2ncc(Cl)c(Cl)c2=O)ncn1 | -8% | -90* | -2 | 16% | -37% | 2.2µM*
COc1ccc(CCNc2ncnc3sc(C)cc23)cc1OC | -2% | ? | 0 | -21% | 35µM* | -8%
COc1ccccc1NC(=O)CN1CCN(c2ccccn2)CC1 | 1% | -1 | 0 | -2% | -13% | ·
CCN(C(=O)CN1C(=O)NC2(CCc3ccccc32)C1=O)C1CCS(=O)(=O)C1 (centres undefined) | -5% | 4 | -34* | -26% | 5% | -2%
Cc1ccc(NC(=S)NC(NC(=O)N(C)C)C(Cl)(Cl)Cl)cc1 (centres undefined) | 2% | 18 | 1 | -6% | 4% | -1%
CCOCCCn1c(=NC(=O)c2cccs2)c(C#N)cc2c(=O)n3ccccc3nc21 | -3% | -8 | -3 | 8%[15.4 µM] | -25% | -4%
COc1ccccc1-c1sc2ccccc2c1-c1ccc2c(c1)OCCO2 | 20µM* | -3 | -6 | ? | -5% | -5%
O=C(COc1coc(CN2CCN(c3ccccc3)CC2)cc1=O)Nc1cccc(F)c1 | -3% | -6 | -2 | 1%[15.4 µM] | -5% | 2%
COc1cccc2cc(C(=O)OCC(=O)N3CC(C)OC(C)C3)c(=O)oc12 (centres undefined) | 2% | 1 | 1 | 1% | 2% | -2%
Cc1ccc(CN=c2c([N+](=O)[O-])nn(-c3ccc(Cl)cc3)n2O)cc1 | -4% | 32 | -1 | 1% | -5% | -23%
SMILES | Mm-Cpn inhibitor | TSHR antagonist | CCT chaperon mod | gsp ag | gsp antagonist | uPA surface inh
COc1ccc(-c2cc(=O)c3c(O)c(OC)c(O)cc3o2)cc1 | · | -14 | 0 | · | ? | 10µM*
CCC(=O)c1ccc(N2CCN(C(=O)c3ccccc3F)CC2)c(F)c1 | -1% | -11 | 1 | 17%[15.4 µM] | -25% | 4%
CCN(C(=O)COC(=O)/C(=C/c1ccccc1)n1nnnc1C)C1CCCCC1 | -1% | 3 | -88* | ? | 10% | -12%
CC1Cc2cc(/C(O)=C3\C(=O)C(=O)N(CCN(C)C)C3c3ccccc3F)ccc2O1 (centres undefined) | -2% | 3 | 0 | ? | 8% | ·
Cc1ccc2cc(C)c(Sc3nnnn3-c3ccccc3)nc2c1 | 0% | ? | -15 | 4% | 7% | -1%
CCOc1ccc(C(=O)OCC(=O)NCCNC(=O)COC(=O)c2ccc(OCC)cc2)cc1 | 1% | 5 | 0 | -21%[15.4 µM] | 8% | 1%
CC(=O)Nc1cc(-c2ccccc2F)cn2c(-c3ccccc3)cnc12 | · | · | -36* | · | · | ·
COc1ccc(-c2c(C(=O)O)c(-c3ccccc3)cn2C)cc1 | 1% | -10 | -3 | · | 2% | 4%
O=C(Cn1c(=O)oc2cc(S(=O)(=O)N3CCCC3)ccc21)NC1CCCc2ccccc21 (centres undefined) | 0% | -9 | 0 | -13% | 6% | 12%
CN(C)c1ccc(-c2nc3ccccc3c(=O)[nH]2)cc1 | 2% | -1 | 2 | 30% | 0% | 1.4µM*
CC(=O)Oc1c(C)cc(Cl)cc1C(=O)Nc1ccc([N+](=O)[O-])cc1Cl | 2% | -82* | 0 | -26% | 3.5µM* | ?
COCCN(C(=O)COC(=O)C1CCC(C(C)(C)C)CC1)c1c(N)n(Cc2ccccc2)c(=O)[nH]c1=O (centres undefined) | 0% | -7 | 2 | -2% | 4% | 10µM*
COc1cc(C(C)=O)ccc1OCC(=O)Nc1ccc(Cl)c(S(=O)(=O)N2CCOCC2)c1 | -9% | ? | -98* | -9% | ? | 0%
Cc1ccccc1C(=O)NC(=S)N(Cc1ccccc1)c1ccccn1 | -1% | · | -4 | -24% | 3% | -18%
Cc1ccc(CNC(=O)c2ccc(Cn3nc(C)cc3C)o2)cc1 | -1% | -9 | -73* | 11% | -6% | -8%
Cc1nnc(SCC(=O)NC23CC4CC(CC(C4)C2)C3)n(N)c1=O | 0% | 0 | -42* | 3% | 0% | 3%
Cc1ccc2nc3c(cc2c1)c(NC(=O)c1ccccn1)nn3CC(C)C | -9% | 2 | -1 | 19% | 5% | 1%
CCC(C(=O)NC1CC1)n1nc(C)c2c(C)n(-c3ccc(C)cc3)nc2c1=O (centres undefined) | 2% | -7 | 1 | 3% | 6% | 2%
Cc1ccccc1-c1nc(CS(=O)(=O)CC(=O)NCCCN2C(C)CCCC2C)c(C)o1 (centres undefined) | -1% | -5 | 0 | 11% | 3% | -4%
Cc1ccc2c(c1)C(=O)C(=O)N2Cc1ccc(C(F)(F)F)cc1 | 0% | 13 | 0 | · | 13% | 3.5µM*
